Measurements published in PubChem BioAssay AID1240 (Sanford-Burnham Center for Chemical Genomics, 2008).
Among all 50,000 compounds or so, about 800 (1.6%) showed an effect of 50% or more. Only a selection was taken, and strong results are over-represented in it overall.

The molecules below were run against Bcl-2-like protein 10 (Homo sapiens) (UniProt Q9HD36) (assay: Phenotype converters, Bcl-B/TR3 peptide binding displacement, primary biochemical FP (AID 1240;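 further: 0% = Bcl-B with tracer peptide and DMSO and 100% = tracer peptide lacking Bcl-B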)). Conditions: GST-Bcl-B / FITC-TR3 peptide fluorescence polarization; stronger effect = higher value; compound at 3.75 mg/L.
Chain of Bcl-2-like protein 10 (Homo sapiens) (Q9HD36 whole entry, looked up): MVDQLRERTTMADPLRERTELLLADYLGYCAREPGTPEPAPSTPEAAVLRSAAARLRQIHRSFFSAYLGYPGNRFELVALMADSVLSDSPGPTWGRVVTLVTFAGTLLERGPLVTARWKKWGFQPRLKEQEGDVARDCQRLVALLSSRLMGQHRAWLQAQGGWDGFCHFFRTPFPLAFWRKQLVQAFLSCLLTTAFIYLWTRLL
In the case of `CSc1ccc(/C=N/S(=O)(=O)CCc2ccccc2)cc1`, the displacement is reported as -7.7%.
For `COC(=O)C1=C(C)N(C)C(=O)/C1=C\c1ccc(C(=O)OC)cc1`, the displacement was 16.4%.
In the case of `COc1ccc(/C=c2\sc3nc(-c4ccccc4)nn3c2=O)cc1`, the displacement is reported as 77.5%.
`Cc1ccc(-n2nc3cc(C)c(NC(=O)c4ccco4)cc3n2)cc1` showed a displacement of 107%.
`Cc1ccc(N2C(=O)NC(=O)/C(=C\c3ccc(N(C)C)c(Br)c3)C2=O)cc1` gave a displacement of 10.1%.
`Cc1nc2sc(C(=O)c3ccc(Br)cc3)c(N)c2c(C)c1C` gave a displacement of 132%.
`Cc1cccc(NC(=O)COc2ccccc2)n1` was tested, and the displacement was 13.2%.
With `COc1cc(/C=N/NC(=O)CSCc2ccc([N+](=O)[O-])cc2)cc(OC)c1OC` the displacement was 1.6%.
`CN1C(=O)/C(=C/c2ccc(O)c(O)c2)SC1=S` gave a displacement of 14%.
`CCN1C(=O)/C(=C\c2ccc(F)cc2)C(C(=O)OC)=C1C` was tested, and the displacement was 34.2%.
`CCOc1ccc(N(CC(=O)Nc2ccccc2OCC)S(=O)(=O)c2ccc(SC)cc2)cc1` showed a displacement of 15.2%.
`COc1ccccc1-c1coc2cc(OC(=O)c3ccc(Cl)cc3)ccc2c1=O` showed a displacement of -2%.
`CCOC(=O)c1c(C)n(C)c2c1cc(O)c1ccccc12` showed a displacement of -0.3%.
`COc1ccc(C/C(N)=N/OC(=O)c2cccs2)cc1` was tested, and the displacement was 8.1%.
For `C=CCN1C(=O)/C(=C\c2ccc(-c3cc(Cl)ccc3Cl)o2)SC1=S`, the displacement was 65.4%.
`COc1ccc(N2C(=O)/C(=C\c3ccc(OC)cc3OC)N=C2c2ccccc2)cc1` gave a displacement of 192%.
Molecule `CCC(=O)Nc1nc(C)c(-c2csc(Nc3cccc(C(=O)O)c3)n2)s1` has a displacement of 34.5%.
For `c1ccc2nc(NCc3ccncc3)ccc2c1`, the displacement was -8.8%.
`Cc1cc(OCC(=O)NC2C3CC4CC(C3)CC2C4)ccc1Br` (stereo not drawn) gave a displacement of -6.7%.
In the case of `Cc1nc(-c2ccccc2)sc1C(=O)Nc1cccc2ccccc12`, the displacement is reported as 13.1%.
With `COc1ccc(/C=C2\SC(=S)N(c3ccc(F)cc3)C2=O)cc1OC` the displacement was 105%.
In the case of `COc1cc(C=C2C(=O)c3ccccc3C2=O)ccc1OCc1ccc(F)cc1`, the displacement is reported as 88.7%.
Work on `O=C(COc1ccc2ccc(=O)oc2c1)OCc1ccccc1` yielded a displacement of 10.9%.
`CCOc1cc(/C=C2\SC(=S)N(CCS(=O)(=O)O)C2=O)ccc1O` gave a displacement of -60.3%.
With `O=C(Nc1cccc2nsnc12)c1ccc(Br)o1` the displacement was 69.6%.
Work on `COc1ccc(-c2cc(C(F)(F)F)n3nc(C(=O)NCCN4CCOCC4)c(Cl)c3n2)cc1` yielded a displacement of -10.2%.
In the case of `O=C(c1cccc2ccccc12)N1CCN(c2nc3ccc([N+](=O)[O-])cc3s2)CC1`, the displacement is reported as 28.9%.
`Cc1occc1C(=O)Nc1ccc(C(=O)O)cc1` was tested, and the displacement was -1.9%.
`CCOc1ccccc1N1CCN(C(=O)C(Sc2ccccc2)c2ccccc2)CC1` (stereo not drawn) showed a displacement of -4.4%.
`COc1ccc(C(=O)CSc2nc3c(c(-c4ccc(C)o4)c2C#N)CCCC3)cc1` gave a displacement of 7.6%.
`CCOC(=O)/C(C#N)=C\c1c(C)c(C)c(/C=C(/C#N)C(=O)OCC)c(C)c1C` was tested, and the displacement was 7.7%.
For `c1ccc(C2=Nc3ccccc3NC(c3ccccc3)C2)cc1` (stereo not drawn), the displacement was -26.7%.
In the case of `CCOC(=O)c1ccc(NC(=O)CN(c2ccc(Oc3ccccc3)cc2)S(C)(=O)=O)cc1`, the displacement is reported as -2.7%.
`COc1ccc(C=C2C(=O)c3ccccc3C2=O)c(O)c1` gave a displacement of 18.4%.
In the case of `CC(NC(=O)CN(c1cccc(C(F)(F)F)c1)S(C)(=O)=O)c1ccccc1` (stereo not drawn), the displacement is reported as 0.7%.
`C=CCOc1ccc(/C=C2\C(=O)NC(=O)N(c3ccc(Cl)cc3)C2=O)cc1OCC` showed a displacement of -4%.
`Cc1ccc(CN2CCN(/N=C/c3ccc(C(=O)O)cc3)CC2)cc1` was tested, and the displacement was 16.4%.
`O=C(NNC(=O)c1cc([N+](=O)[O-])ccc1Cl)c1ccc([N+](=O)[O-])cc1` was tested, and the displacement was -4.8%.
`O=C(Nc1cccc(-c2nc3cc(Cl)ccc3o2)c1)c1ccc2c(c1)OCCO2` gave a displacement of 105%.
In the case of `CCOC(=O)C1=C(C)N=c2s/c(=C\c3ccc(C(C)=O)cc3)c(=O)n2C1c1ccccc1` (stereo not drawn), the displacement is reported as 76.2%.
In the case of `O=c1oc2c(CN3CCOCC3)c(O)ccc2cc1-c1nc2ccccc2s1`, the displacement is reported as 118%.
In the case of `O=C(/C=C/c1ccc(-c2ccccc2Cl)o1)c1ccc(F)cc1`, the displacement is reported as 6.5%.
For `CCOC(=O)NC12CC3CC(C1)CC(C(F)(F)F)(C3)C2`, the displacement was 3.2%.
For `O=C(COc1ccc(Cl)cc1)N/N=C/c1ccc(I)o1`, the displacement was -6%.
For `CCOC(=O)C1=C(c2ccccc2)N=c2s/c(=C\c3ccc(O)c(OC)c3)c(=O)n2C1c1ccccc1OC` (stereo not drawn), the displacement was 43.3%.
Molecule `O=S(=O)(c1ccc2ccccc2c1)N1CCC(Cc2ccccc2)CC1` has a displacement of -21.4%.
For `COc1ccc(/C=N\N2CCN(c3ccccc3OC)CC2)cc1OC`, the displacement was -6.7%.
`CC(=O)Nc1ccc(S(=O)(=O)Nc2ccccc2Br)cc1` was tested, and the displacement was -2.9%.
In the case of `Cc1ccc(N2C(=O)NC(=O)/C(=C/c3ccc(C)c([N+](=O)[O-])c3)C2=O)cc1`, the displacement is reported as -16.7%.
With `COc1ccc(/C=C2\SC(=NCc3ccccc3)N(Cc3ccccc3)C2=O)cc1C(=O)O` the displacement was 78%.
`Cc1cc(/C=C2\C(=O)NC(=O)N(c3ccc4c(c3)OCO4)C2=O)c(C)n1-c1ccc(F)cc1` showed a displacement of 8%.
In the case of `O=c1oc2cc(O)c([N+](=O)[O-])cc2cc1-c1csc(-c2ccc(Cl)cc2)n1`, the displacement is reported as -11.3%.
In the case of `CN1C(=O)/C(=C\c2cn(CCOc3ccc(Br)cc3)c3ccccc23)SC1=S`, the displacement is reported as 3.5%.
For `CC1=C(C(=O)Nc2ccc(Br)cc2)C(c2ccccc2Br)NC(=S)N1` (stereo not drawn), the displacement was -7%.
For `Nc1n[nH]c(N)c1N=Nc1cccc(C(F)(F)F)c1`, the displacement was -2.4%.
`Cc1ccc(C=C2C(=O)N(C)C(=O)N(C)C2=O)cc1` was tested, and the displacement was 79.7%.
Work on `CN1CCN(Cc2c(O)ccc3cc(-c4nc5ccccc5[nH]4)c(=O)oc23)CC1` yielded a displacement of 125%.
`CCN1C(=O)/C(=C\c2ccc(C)cc2)C(C(=O)OC)=C1C` was tested, and the displacement was 86.2%.
In the case of `COc1ccc(C(=O)Nc2ccc(S(=O)(=O)NC(C)=O)cc2)cc1`, the displacement is reported as 13.1%.
`CCN1C(=O)/C(=C\c2cccc(OCCOc3cccc(OC)c3)c2)SC1=S` showed a displacement of 3.4%.
With `CCN(CC)C(=O)c1cnn(-c2ccccc2)c1NC(=O)c1ccccc1Cl` the displacement was 9.1%.
Molecule `Cc1cc(/C=N/NC(=O)c2ccccn2)c(C)n1-c1cccc(Cl)c1` has a displacement of -15.5%.
Molecule `O=c1sc2ccccc2c(N2CCN(c3ccccc3)CC2)c1[N+](=O)[O-]` has a displacement of -11.1%.
`COc1ccc(C(=O)Nc2ccc(Br)c(C)c2)c(OC)c1` was tested, and the displacement was 14.5%.
In the case of `COc1cc(/C=C2/SC(=S)N(C)C2=O)ccc1OCCOc1ccc(Br)cc1`, the displacement is reported as 2.3%.
Work on `O=c1c2c(nc3cc(-c4cccs4)[nH]n13)CCCC2` yielded a displacement of 20.5%.
`O=c1/c(=C\c2ccccc2OS(=O)(=O)c2ccc3ccccc3c2)sc2nc3ccccc3n12` showed a displacement of 4.6%.
For `COc1ccc(C2CC(=O)C3=C(C2)Nc2ccccc2NC3c2cccs2)cc1OC` (stereo not drawn), the displacement was -4.5%.
Work on `CN1C(=O)NC(=O)/C(=C\c2cc(Cl)c(OCC(=O)O)c(Cl)c2)C1=O` yielded a displacement of -3.5%.
`COc1ccc(CC(=O)Nc2sc3c(c2C(=O)Nc2ccccc2Cl)CCCC3)cc1` was tested, and the displacement was -9.7%.
`COc1cc(C2/C(=C(\O)c3ccc(F)cc3)C(=O)C(=O)N2c2nncs2)ccc1O` (stereo not drawn) gave a displacement of 8.3%.
`Cc1ccc(/C(=N\S(=O)(=O)c2cccc([N+](=O)[O-])c2)Nc2ccccc2)cc1` gave a displacement of 13.2%.
For `FC(F)(F)c1nc2ccccc2n1CC#CCn1c(C(F)(F)F)nc2ccccc21`, the displacement was -1.1%.
`COc1ccc(N2C(=O)NC(=O)/C(=C\c3ccc(-c4ccccc4C(=O)O)o3)C2=O)cc1` was tested, and the displacement was -88.8%.
With `COc1cccc(C2NC(=O)NC(C)=C2C(=O)Nc2ccccc2C)c1` (stereo not drawn) the displacement was 4.3%.
For `O=C(Nc1ccc2oc(-c3ccccc3)nc2c1)c1ccncc1`, the displacement was -3.2%.
Molecule `COc1cc(Br)cc(/C=C(\C#N)C(=O)NC2CCCCC2)c1O` has a displacement of -5.3%.
For `CCCOc1c(I)cc(I)cc1/C=C(/C#N)c1nc2ccc(C)cc2[nH]1`, the displacement was -4.9%.
For `Cc1cccc(OCC(=O)O/N=C(\N)c2cccc(C)c2)c1`, the displacement was -9.8%.
For `CCCCOc1ccc(NC(=O)CSc2nnc(N)s2)cc1`, the displacement was -16.9%.
`O=C1NC(=O)N(c2ccccc2)C(=O)/C1=C\c1ccc(-c2ccc([N+](=O)[O-])cc2)o1` was tested, and the displacement was 130%.
For `O=C(c1cccc(F)c1)N1CCN(c2ccccc2)CC1`, the displacement was -5.4%.
For `CCOC(=O)C1=C(O)/C(=C/c2cccc([N+](=O)[O-])c2)N=C1C`, the displacement was 129%.
`COc1cc(/C=C2/SC(=S)N(CC(=O)N3CCOCC3)C2=O)cc(OC)c1OC` gave a displacement of 13.2%.
Work on `O=C(Nc1ccc(-c2nc3ccccc3c(=O)o2)cc1)c1cccc([N+](=O)[O-])c1` yielded a displacement of -5.5%.
`COc1ccc(NC(=O)c2ccccc2NC(=O)c2ccc(C)cc2)cc1` was tested, and the displacement was -10.2%.
With `O=c1c2c(nc3cc(-c4cccs4)[nH]n13)CCC2` the displacement was 5.7%.
`Cc1ccsc1/C=C(/C#N)c1nc(-c2ccc(Cl)cc2)cs1` showed a displacement of 81.1%.
`Cc1ccc(/C(O)=C2\C(=O)C(=O)N(c3nncs3)C2c2cccc(Br)c2)cc1` (stereo not drawn) was tested, and the displacement was 18.7%.
`O=c1oc2cc([N+](=O)[O-])ccc2nc1/C=C(\O)c1cccs1` showed a displacement of 94%.
`O=C(N=Nc1c(O)[nH]c2ccc([N+](=O)[O-])cc12)c1cccc(Br)c1` showed a displacement of 3.3%.
`CCOc1ccc(-c2nc(Cc3ccccc3OC)no2)cc1` showed a displacement of -6.4%.
In the case of `O=C1NC(=S)NC(=O)C1=Cc1ccccc1OS(=O)(=O)c1ccc([N+](=O)[O-])cc1`, the displacement is reported as -7.8%.
With `O=C(NCc1cccs1)c1sc2cc(F)ccc2c1Cl` the displacement was -3.8%.
`CCc1ccccc1OCCCNC(C)(C)C` gave a displacement of 1.5%.
Molecule `O=C(O)/C=C/c1cccc(NS(=O)(=O)c2cccs2)c1` has a displacement of -13%.
`Clc1ccc(Nc2nc(-c3ccncc3)nc3ccccc23)cc1` showed a displacement of 109%.
For `COc1cc(OC)c([N+](=O)[O-])cc1/C=C1/C(=O)NC(=O)N(c2ccc(Br)cc2)C1=O`, the displacement was 8.8%.
In the case of `C=CCOc1ccc(/C=C2/C(=O)NC(=O)N(c3cccc(C)c3)C2=O)cc1OCC`, the displacement is reported as 126%.
`COc1cc(C=Nc2c(C)n(C)n(-c3ccccc3)c2=O)c([N+](=O)[O-])cc1OC` gave a displacement of 130%.
Molecule `CCOC(=O)c1ccc(-c2ccc(/C=C3/SC(=S)N(CC(=O)O)C3=O)o2)cc1` has a displacement of -83.7%.
With `COc1ccc(OC)c(/C=C2\SC(N3CCCC3)=NC2=O)c1` the displacement was -16.2%.
For `COc1ccc(C(=O)NNC2=Nc3cccc4cccc2c34)cc1`, the displacement was -17.1%.
